Records with an inconclusive call do not appear. The source made the active and inactive calls. Unless noted, calls come from the whole dose curve; as a rule, active = well fitted curve in the direction sought with a large enough effect; inconclusive = small, poorly fitted or top-dose-only effect, or another doubt; inactive = no such curve, though single readings can be large; an effect the other way counts as inactive or inconclusive.
Legend:
[1] = qHTS to identify inhibitors of the type 1 interferon - major histocompatibility complex class I in skeletal muscle: primary screen against the NCATS LOPAC collection (AID 1347405);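 note: lytic HiBiT luminescence reporting HLA-B protein level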; note: potency is the fitted concentration of half-maximal effect
How it was run: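 Cells: C25cl48 human myoblasts, HiBiT-tagged HLA-B*08:01, stimulated with IFN-beta 4.0 ng/ml. Compounds are titrated 1:4.3 over 7 points from 46 uM final and incubated 24 hrs; endogenous MHC class I is quantified by HiBiT lytic luminescence.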

[2] = qHTS for inhibitors of adenylyl cyclases using a fission yeast platform: a pilot screen against the NCATS LOPAC library (AID 1347410)
How it was run: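 S. pombe CHP2027 (AC9-GNAS-PDE4D2) carrying a PKA-repressed fbp1-GFP reporter was exposed to LOPAC compounds (final up to 57 µM) for 18 h at 30C in the dark, in EMM with histidine, lysine and uracil; GFP gain-of-signal read by laser scanning cytometry.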

[3] = Validation qHTS assay for inhibitors of Activation Induced Cytidine Deaminase (AID): UDG Counterscreen signal (AID 1347427)
How it was run: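 Counterscreen read of UDG activity (2 U/mL, 4/3x) in the FRET deamination format with AID (1 uM, 4/3x), DJC20/DJC23 substrates (250 nM, 4x), 4 h at room temperature. NaOH stop, fluorescence at 560 ex/665 em.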

[4] = molecular target: Single-stranded DNA cytosine deaminase (Homo sapiens) (UniProt Q9GZX7); assay: Validation qHTS assay for inhibitors of Activation Induced Cytidine Deaminase (AID): AID signal (AID 1347429)
Single-stranded DNA cytosine deaminase (Homo sapiens), sequence (Q9GZX7 whole entry, looked up): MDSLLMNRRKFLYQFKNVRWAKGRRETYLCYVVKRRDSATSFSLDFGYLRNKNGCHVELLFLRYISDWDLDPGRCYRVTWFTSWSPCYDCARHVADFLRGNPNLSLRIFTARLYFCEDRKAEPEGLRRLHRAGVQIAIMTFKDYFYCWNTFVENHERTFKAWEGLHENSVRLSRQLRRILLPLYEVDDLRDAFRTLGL
How it was run: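 In this coupled qHTS, AID deaminates a FRET-labelled ssDNA substrate in the presence of UDG over 4 hr at room temperature. Compounds span up to 114 uM final.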

[5] = Primary qHTS for inhibitors of La Crosse Virus (LACV) - induced cell death in SH-SY5Y cells (AID 1508616); note: potency is the fitted concentration of half-maximal effect
How it was run: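 Readout was luminescence from ATPLite 1step added after a 6-day LACV infection (0.01 MOI) of SH-SY5Y cells that had received pin-transferred compound 24 hr after seeding.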

[6] = qHTS to identify inhibitors of the type 1 interferon - major histocompatibility complex class I in skeletal muscle: primary screen against the NCATS Pharmaceutical Collection (AID 1347407);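 note: luminescence of HiBiT knocked into endogenous HLA-B as interferon-induced MHC class I level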
How it was run: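 Immortalized human myoblasts (C25cl48) with HiBiT knocked into endogenous HLA-B*08:01 were stimulated with 4 ng/ml IFN-beta and treated with compounds (8-point, 1:5, top 46 uM final) for 24 h at 37 C; HiBiT lytic luminescence read.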

[7] = molecular target: Protein phosphatase 1D (Homo sapiens) (UniProt O15297); assay: RapidFire Mass Spectrometry qHTS Assay for Modulators of WT P53-Induced Phosphatase 1 (WIP1) (AID 1347424);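 note: amount of dephosphorylated VEPPL-S-QETFS peptide product formed by WIP1; series mostly up to about 63 µM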
Protein phosphatase 1D (Homo sapiens), sequence (O15297 whole entry, looked up): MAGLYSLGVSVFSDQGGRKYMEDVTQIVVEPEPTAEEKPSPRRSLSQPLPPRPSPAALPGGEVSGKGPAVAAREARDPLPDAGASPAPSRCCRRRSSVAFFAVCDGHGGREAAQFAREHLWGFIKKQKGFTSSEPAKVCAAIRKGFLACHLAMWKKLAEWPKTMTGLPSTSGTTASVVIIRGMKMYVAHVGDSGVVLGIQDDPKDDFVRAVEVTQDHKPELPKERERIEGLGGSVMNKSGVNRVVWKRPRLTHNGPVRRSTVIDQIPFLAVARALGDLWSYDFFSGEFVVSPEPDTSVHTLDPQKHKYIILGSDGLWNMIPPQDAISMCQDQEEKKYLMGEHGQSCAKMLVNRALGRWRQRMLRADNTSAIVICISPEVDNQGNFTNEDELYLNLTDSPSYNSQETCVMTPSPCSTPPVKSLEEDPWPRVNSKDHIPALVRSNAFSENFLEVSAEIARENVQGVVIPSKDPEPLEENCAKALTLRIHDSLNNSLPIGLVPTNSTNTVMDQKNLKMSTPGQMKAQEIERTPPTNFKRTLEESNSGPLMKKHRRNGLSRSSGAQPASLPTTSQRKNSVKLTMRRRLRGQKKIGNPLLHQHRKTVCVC
How it was run: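 10 nM WIP1 + cpd, 1 h RT; + 2 uM VEPPL-pS-QETFS, 5 min RT; stop 0.5% formic acid; labelled product standard 1 uM; RapidFire MS. Buffer 50 mM Tris pH 7.5, 30 mM MgCl2, 1 mM TCEP.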

[8] = molecular target: Protein phosphatase 1D (Homo sapiens) (UniProt O15297); assay: Rhodamine-PBP qHTS Assay for Modulators of WT P53-Induced Phosphatase 1 (WIP1) (AID 1347425)
How it was run: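 Steps: enzyme with Rh-PBP sensor and compounds, room-temperature incubation of 1 hr, baseline read, addition of VEPPL-pS-QETFS (10 uM final), kinetic fluorescence reads at 525/598 nm. Activity equals final minus baseline signal.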

[9] = molecular target: Calcium and integrin-binding protein 1 (Homo sapiens) (UniProt Q99828); assay: Validation qHTS for Identification of Calcium Integrin Binding protein 1 (CIB1) Competitor (AID 1508618)
Calcium and integrin-binding protein 1 (Homo sapiens), sequence (Q99828 whole entry, looked up): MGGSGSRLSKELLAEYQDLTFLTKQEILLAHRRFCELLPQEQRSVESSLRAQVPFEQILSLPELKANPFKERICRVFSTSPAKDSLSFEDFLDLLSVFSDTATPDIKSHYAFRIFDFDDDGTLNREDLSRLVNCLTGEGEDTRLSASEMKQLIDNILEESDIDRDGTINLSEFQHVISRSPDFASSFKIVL
How it was run: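 In this qHTS validation, the LOPAC set (up to 114 uM) was tested for blocking CIB1 binding to a fluorescein-tagged alphaIIb peptide, with FP detection at 480/540 nm.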

[10] = molecular target: Calcium and integrin-binding protein 1 (Homo sapiens) (UniProt Q99828); assay: Primary qHTS for Identification of Calcium Integrin Binding Protein 1 (CIB1) Competitor (AID 1508620);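 note: GST tagged CIB1 binding a fluorescein labelled alphaIIb integrin peptide tracer; top concentration of the series differs between compounds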
How it was run: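 CIB1-GST (1 uM final) and compound incubated 15 min at room temperature before adding FITC-alphaIIb peptide tracer (100 nM final). Competition for binding read by fluorescence polarization (ex 480, em 540) after another 15 min at room temperature.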

[11] = A High-Content qHTS Against Drug Library for the Identification of Small Molecules that Inhibit DYT1 Early Onset Primary Dystonia-Associated Cell Pathology (AID 1645839; calls by dose curve; note: series mostly up to about 46 µM)
How it was run: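 In this high-content image screen, delE TorsinA mislocalization in inducible Flp-In 293 cells is scored as %pathology, with cell count serving as the counterscreen. Compound exposure lasts 48 h under tetracycline induction in reduced-serum medium.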

[12] = Counterscreen qHTS for small molecule stabilizers of the endoplasmic reticulum resident proteome: GLuc-NoTag assay (AID 1508627);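 note: SH-SY5Y cells given compound then 100 nM thapsigargin to empty ER calcium; series mostly up to about 76 µM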
How it was run: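 Luminescence of Gaussia luciferase secreted into the medium (coelenterazine, 0.07x final, unlysed cells) was the read-out. Human SH-SY5Y neuroblastoma cells constitutively secreting untagged GLuc received compound for 19 h, then 100 nM thapsigargin for 4 h.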

[13] = Primary qHTS for small molecule stabilizers of the endoplasmic reticulum resident proteome: Secreted ER Calcium Modulated Protein (SERCaMP) assay (AID 1508630)
How it was run: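 GLuc-SERCaMP-expressing SH-SY5Y cells, pretreated 16 h with compound, are challenged with thapsigargin to empty ER calcium stores; after 4 h, coelenterazine is added directly to the medium and luminescence is imaged.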

Measured: Potency

O=C(CCCCCN1CCN(c2ccccc2-c2ccccc2)CC1)NC1CCCc2ccccc21 (stereo not drawn)
inactive: [1] | [2] | [3] | [4] | [5]

CC(N)C(=O)OC(C)(C)Cc1ccc(Cl)cc1 (stereo not drawn)
not listed: [2] | [12] | [13]
inactive: all other assays above

N#C/C(=C\c1ccc(-c2cc(Cl)ccc2Cl)o1)C(=O)Nc1cccc2ncccc12
inactive: [2] | [3] | [4] | [5] | [9]
active: [1] 14.1 µM

CC(C)NC[C@@H](O)c1ccc(O)c(O)c1
inactive: [1] | [2] | [3] | [4] | [5]

CN(C)C(N)=NCCC[C@H](N)C(=O)O
inactive: [1] | [2] | [3] | [4] | [5] | [9]

CN1[C@@H](CC(=O)c2ccccc2)CCC[C@H]1C[C@H](O)c1ccccc1
inactive: [1] | [2] | [3] | [4] | [5] | [9] | [12]

Oc1ccccc1O
active: [5] 2 µM
inactive: [1] | [2] | [3] | [4]

CC(C)NC[C@H](O)COc1cccc2[nH]ccc12
inactive: [1] | [2] | [3] | [4] | [5] | [9]

C=CC(C)=C[C@@]1(C)SC(=O)C(C)=C1O
inactive: [1] | [2] | [3] | [4] | [5] | [9]

Clc1ccc(N2CCN(Cc3c[nH]c4ncccc34)CC2)cc1
inactive: [1] | [2] | [3] | [4] | [5] | [9] | [13]

Nc1nc(Cl)nc2c1ncn2[C@@H]1O[C@H](CO)[C@@H](O)[C@H]1O
inactive: [1] | [2] | [3] | [4] | [5] | [9] | [13]

C[N+](C)(C)CCOP(=O)(O)OP(=O)([O-])OC[C@H]1O[C@@H](n2ccc(N)nc2=O)[C@H](O)[C@@H]1O
inactive: [1] | [2] | [3] | [4] | [5] | [9] | [13]

Nc1ncnc2c1ncn2[C@@H]1O[C@H](COP(=O)(O)OP(=O)(O)OP(=O)(O)OP(=O)(O)OC[C@@H]2O[C@H](n3cnc4c(N)ncnc43)[C@@H](O)[C@H]2O)[C@@H](O)[C@H]1O
inactive: [1] | [2] | [3] | [4] | [5] | [9] | [13]

c1ccc(-c2ccccn2)nc1
inactive: [1] | [2] | [3] | [4] | [5] | [13]

CNc1ncnc2c1ncn2[C@@H]1O[C@H](CO)[C@@H](O)[C@H]1O
inactive: [1] | [2] | [3] | [4] | [5] | [9] | [13]

CO/N=C(\C(=O)N[C@@H]1C(=O)N2C(C(=O)O)=C(COC(C)=O)CS[C@H]12)c1csc(N)n1
inactive: [1] | [2] | [3] | [4] | [5] | [9] | [13]

CC(=O)N[C@H](C(=O)O)C(C)(C)SN=O
inactive: [1] | [2] | [3] | [4] | [5] | [9] | [13]

NCC1OC(O[C@H]2[C@H](O)[C@@H](OC3C(O)C(N)CC(N)C3OC3OC(CO)C(O)C(O)C3N)O[C@@H]2CO)C(N)C(O)C1O (stereo partly drawn)
inactive: [1] | [2] | [3] | [4] | [5] | [9] | [13]

O=C(O)CCCC[C@@H]1CCSS1
inactive: [1] | [2] | [3] | [4] | [5] | [13]

O=c1[nH]c2cc([N+](=O)[O-])c([N+](=O)[O-])cc2[nH]c1=O
inactive: [1] | [2] | [3] | [4] | [5] | [13]

O=C(O)c1cc(=O)c2c(Cl)cc(Cl)cc2[nH]1
inactive: [1] | [2] | [3] | [4] | [5] | [9] | [13]

COc1ccc(NC(=O)/C=C/c2ccc(Cl)cc2)cc1
inactive: [1] | [2] | [3] | [4] | [5] | [9] | [13]

O=C(Nc1cccc(C(=O)Nc2ccc(S(=O)(=O)O)c3cc(S(=O)(=O)O)cc(S(=O)(=O)O)c23)c1)Nc1cccc(C(=O)Nc2ccc(S(=O)(=O)O)c3cc(S(=O)(=O)O)cc(S(=O)(=O)O)c23)c1
inactive: [1] | [2] | [3] | [4] | [5] | [13]

O=C(O)CC1CCCc2ccccc2C1O (stereo not drawn)
inactive: [1] | [2] | [3] | [4] | [5] | [9] | [13]

Oc1ccc(C2CNCc3sccc32)cc1O (stereo not drawn)
inactive: [1] | [2] | [3] | [4] | [5] | [9] | [13]

Cc1cc(NC(=O)Nc2ccc3c(ccn3C)c2)sn1
inactive: [1] | [2] | [3] | [4] | [5] | [9] | [13]

O=C(O)CNC(=O)C(CS)Cc1ccccc1 (stereo not drawn)
inactive: [1] | [2] | [3] | [4] | [5] | [9] | [13]

— PubChem BioAssay (NCATS)
